Source: PubChem (several laboratories)
CYP2C9 act – human CYP2C9 activators, primary screen, biochemical, luminescence. Cytochrome P450 2C9 (Homo sapiens), P11712. recombinant CYP2C9, luciferin-H conversion; stronger effect = higher value; factor 1 = untreated enzyme, 0 = blocked. activation factor at 5 µM. 96,000 tested, 1.4% active. AID 1024, 2008;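 active = activation factor of 2 or more for CYP2C9 at a 5 µM dose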;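 note: 0 = sulfaphenazole-blocked wells and 1 = vehicle-only wells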
CYP2C19 act – human CYP2C19 activators, primary screen, biochemical, luminescence | Cytochrome P450 2C19 (Homo sapiens), P33261 | recombinant CYP2C19, luciferin-H EGE luminescence; stronger effect = higher value; 0 = fully inhibited enzyme, 1 = untreated enzyme | activation factor at 5 µM | 96,000 tested, under 10 active | AID 1025, 2008;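 active = activation factor of at least 2 at 5 µM in the primary screen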;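 note: 0 = wells with 2.5 mM tranylcypromine and 1 = vehicle-only wells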
CYP2C19 inhib – blockers of cytochrome P450 2C19 activity – biochemical, luminescence, ADME assay, primary screen; P33261; CYP2C19 Supersomes, luciferin-H EGE luminescence, 30 min; inhibition, % at 5 µM; 96,000 tested, 21% active;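 active = CYP2C19 inhibition above a set limit at 5 µM in the primary screen, cut at about 50% in these data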;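 note: plate controls were negative control wells for no effect and 2.5 mM tranylcypromine positive control for full effect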
CYP2C9 inhib – blockers of cytochrome P450 2C9 activity – biochemical, luminescence, ADME assay, primary screen. CYP2C9 Supersomes, luciferin-H conversion. inhibition, % at 5 µM. 96,000 tested, 20% active;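 active = blocking of liver enzyme CYP2C9 beyond about 50% at 5 µM, limit read from the data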
PTK2B oligo ant – antagonists of Pyk2 self-association, primary screen, Q293 cells, FERM NanoBiT luminescence, HTS | Protein-tyrosine kinase 2-beta (Homo sapiens), Q14289 | stronger effect = lower value | z-score (the deposit names both 25 µM and 10 µM) | 99,000 tested, 0.83% active;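 active = Z-score of -3 or lower, scaled per plate to the spread of control and sample wells; inactive = z-score above -3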;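 note: negative z-score means lost luminescence so less FERM oligomerization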
Target sequence (Q14289 whole entry, looked up): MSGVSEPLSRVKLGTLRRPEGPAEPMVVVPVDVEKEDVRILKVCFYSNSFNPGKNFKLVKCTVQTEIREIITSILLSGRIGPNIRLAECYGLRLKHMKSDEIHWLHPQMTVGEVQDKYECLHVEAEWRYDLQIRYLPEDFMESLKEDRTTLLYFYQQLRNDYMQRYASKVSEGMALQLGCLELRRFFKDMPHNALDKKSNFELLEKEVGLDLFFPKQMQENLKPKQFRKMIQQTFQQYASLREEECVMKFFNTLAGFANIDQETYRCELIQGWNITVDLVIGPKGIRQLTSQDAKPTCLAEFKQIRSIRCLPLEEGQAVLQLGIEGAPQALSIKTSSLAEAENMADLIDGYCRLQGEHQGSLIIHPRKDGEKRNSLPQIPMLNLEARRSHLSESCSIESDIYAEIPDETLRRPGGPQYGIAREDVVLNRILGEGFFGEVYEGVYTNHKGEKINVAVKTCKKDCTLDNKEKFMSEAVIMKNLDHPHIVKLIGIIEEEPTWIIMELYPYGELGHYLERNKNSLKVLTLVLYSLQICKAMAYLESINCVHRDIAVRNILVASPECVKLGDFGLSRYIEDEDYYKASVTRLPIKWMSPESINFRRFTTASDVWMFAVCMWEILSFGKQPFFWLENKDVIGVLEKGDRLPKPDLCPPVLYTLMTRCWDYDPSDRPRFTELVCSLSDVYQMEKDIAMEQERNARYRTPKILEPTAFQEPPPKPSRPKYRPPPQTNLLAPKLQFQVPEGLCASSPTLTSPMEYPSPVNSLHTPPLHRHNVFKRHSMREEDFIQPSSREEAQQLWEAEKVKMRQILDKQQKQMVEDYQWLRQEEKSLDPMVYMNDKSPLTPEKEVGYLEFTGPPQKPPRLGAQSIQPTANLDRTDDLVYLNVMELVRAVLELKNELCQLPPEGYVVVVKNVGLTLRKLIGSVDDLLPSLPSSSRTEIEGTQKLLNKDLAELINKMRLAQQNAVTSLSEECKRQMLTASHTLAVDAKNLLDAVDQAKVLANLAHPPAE
Cav3 T inh – Cav3.2 calcium influx blockers – cell-based, Fluo-4 calcium fluorescence, FDSS, MLSMR library, primary screen. Cav3.2-expressing cells; stronger effect = lower value. 100,000 tested, 4% active. AID 449739, 2010. B-score at 10 µM;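 active = single-dose well whose peak fluorescence ratio is a statistical outlier from its plate by either plate-standardised score or position-corrected B-score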
* = called active by the depositor; x = not tested or not shown. Rows were chosen to be rich in hits. Some 27% of all compounds tested hit in one or more screens of this group.

SMILES | CYP2C9 act | CYP2C19 act | CYP2C19 inhib | CYP2C9 inhib | PTK2B oligo ant | Cav3 T inh
COc1ccccc1CNC(=O)c1ccccc1N(C)S(C)(=O)=O | 0.9 | 0.7 | 29.0 | 7.7 | -0.02 | 0.439
COc1ccc(NS(=O)(=O)c2c(C)cc(C)cc2C)cc1 | 0.1 | 0.1 | 87.6* | 92.7* | -0.65 | -6.1*
COc1cccc(-c2ccc(C#N)c(OC(=O)c3c(Cl)cccc3Cl)n2)c1 | 0.5 | 0.9 | 11.6 | 50.6* | -0.05 | -2.73
COCCn1c(C)cc(C(=O)COC(=O)c2c(C)nn(Cc3ccccc3)c2C)c1C | 0.9 | 0.4 | 61.0* | 13.8 | 0.32 | -5.91*
O=C(Cn1c2c(c(-c3ccccc3)cc1=O)CCCC2)N1CCCCCC1 | x | x | x | x | x | -1.32
O=C(NCc1ccco1)C1CCCN(S(=O)(=O)c2ccc(-n3cnnn3)cc2)C1 (centres undefined) | 1.1 | 1 | -2.9 | -5.6 | 1.66 | -0.465
COC(=O)c1ccc(NS(=O)(=O)c2ccc(OC)cc2)cc1 | 0.1 | 0.9 | 14.0 | 89.1* | -0.69 | -0.783
CC(C)(C)n1ncc2c(=O)n(Cc3c(F)cccc3Cl)cnc21 | 0.7 | 0.1 | 86.9* | 31.9 | -1.33 | -2.79
O=S(=O)(NCc1ccccc1)c1ccc(S(=O)(=O)N(Cc2ccccn2)C2CCCC2)cc1 | x | x | x | x | -0.35 | -4.05*
CCOC(=O)C1CCCN(CC(=O)NC2=Nc3ccccc3N=C(C)C2c2ccccc2)C1 (centres undefined) | 0.1 | 0.1 | 89.8* | 91.4* | -0.61 | -6.21*
O=C(CCN1C(=O)c2ccccc2C1=O)Nc1ccc(F)cc1F | 1 | 0.6 | 36.4 | -3.7 | 0.04 | 1.71
COc1cc(NS(=O)(=O)c2ccc(C)cc2C)cc(OC)c1OC | 0.3 | 0.5 | 47.6 | 67.0* | -0.56 | -2.03
CCOC(=O)Cc1csc(NC(=O)c2cc(OC)cc(OC)c2)n1 | x | x | x | x | -0.6 | 0.794
O=C(Nc1cccc(F)c1)C1CC(=O)N(c2ccc(Cl)cc2)C1 (centres undefined) | 0.3 | 0.1 | 87.6* | 70.9* | 0.75 | -5.82*
CCNC(=O)CN(Cc1ccccc1)S(=O)(=O)c1ccccc1 | 0.6 | 0.6 | 41.9 | 38.5 | 0.97 | 0.136
O=C(Nc1ccc(Cc2ccc(NC(=O)C3CC3)c(O)c2)cc1O)C1CC1 | 0.3 | 0.9 | 13.2 | 69.9* | 0.26 | -1.37
COCCNc1oc(-c2ccc(C)cc2)nc1C#N | 0.1 | 0.1 | 85.5* | 86.2* | 0.64 | x
Cc1ccccc1SCc1noc(C(=O)NC(C)C)c1C(=O)O | 0.6 | 0.9 | 13.0 | 40.3 | x | 1.95
COc1ccccc1NC(=O)C1CC(=O)N(c2ccc(F)cc2)C1 (centres undefined) | 0.9 | 0.8 | 21.1 | 9.3 | -0.09 | 0.0923
O=C(C(c1ccccc1)c1ccccc1)N1CCC(c2nc(-c3ccccc3Cl)no2)CC1 | x | x | x | x | 0.28 | -6.22*
O=C(CN1CCc2ccccc2C1)Nc1ccc(Br)cc1 | 0.6 | 0.1 | 89.6* | 42.3 | 1.7 | -4.09*
CCOC(=O)c1c(C=O)c(C)n(Cc2ccc(Cl)cc2)c1C | 0.2 | 0.7 | 28.4 | 84.3* | -3.23* | -2.33
Cc1cc(C)c(C#N)c(SCc2ccc(C#N)cc2)n1 | 1.1 | 0.8 | 16.4 | -7.1 | -0.77 | x
Cc1ccc(C(=O)OCC(=O)N2CC(=O)Nc3ccccc32)s1 | 1 | 0.8 | 21.2 | 3.0 | -1.31 | -0.00616
COc1ccc(C)cc1-n1nnnc1SCC(=O)c1ccc2c(c1)OCCO2 | 1.2 | 1 | -2.8 | -17.3 | -1.09 | -0.389
SMILES | CYP2C9 act | CYP2C19 act | CYP2C19 inhib | CYP2C9 inhib | PTK2B oligo ant | Cav3 T inh
Nc1nc2n(n1)C(c1cccc(Br)c1)CC(c1ccc(F)cc1)N2 (centres undefined) | x | x | x | x | x | 0.561
Cc1cc(C(=O)CSc2n[nH]c(N)n2)c(C)n1C1CC1 | 1.8 | 1.1 | -14.4 | -77.3 | -0.45 | 0.12
Cc1ccc(-c2ccc(/C=N/N3C(=O)C4C5C=CC(CC5)C4C3=O)o2)c([N+](=O)[O-])c1 (centres undefined) | 0.3 | 1 | -0.8 | 70.1* | -0.2 | -3.07
Cn1c(SCc2nc3ccccc3[nH]2)nnc1-c1cccs1 | 0.8 | 0.2 | 77.6* | 19.7 | -0.25 | 0.481
Cc1nc(NCCO)c2nnn(Cc3ccccc3F)c2n1 | 1 | 0.9 | 13.6 | -0.5 | 3.68 | 0.101
Cc1ccc(/C(C#N)=C\c2cn(C)c3ccccc23)cc1 | 0.1 | 0.2 | 80.1* | 92.1* | x | -1.48
COc1ccc(S(=O)(=O)NC2CC3CCC2C3)cc1Cl (centres undefined) | 1.6 | 0.5 | 46.8 | -59.9 | -1.59 | -2.85
CCN(CCO)c1nc(SC)nc2c1sc1nc(-c3ccco3)c3c(c12)CCC3 | 0.8 | 0.8 | 21.5 | 25.0 | -0.67 | 1.14
CCCCc1c(C(=O)O)cc(OC)cc1C(=O)O | 1 | 1 | -0.4 | -4.9 | 0.68 | -0.236
Cn1nnc(NC(=O)C(c2ccccc2)c2ccccc2)n1 | 0.2 | 0.6 | 41.0 | 84.4* | 0.84 | -0.178
Cc1cc(NC(=O)COC(=O)[C@H](Cc2c[nH]c3ccccc23)NC(=O)c2ccc(F)cc2)no1 | 0.2 | 0.7 | 29.9 | 75.5* | 0.28 | -2.29
Oc1cccc(O)c1O | x | x | x | x | x | 0.861
O=C(NCc1ccccc1)/C(NC(=O)c1ccccc1)=C(/Sc1ccccn1)c1ccccc1 | x | x | x | x | -4.13* | -0.00211
Cc1cc2nc(-c3ccc(SCC(=O)N4CCN(C(=O)c5ccco5)CC4)nc3)[nH]c2cc1C | 0.2 | 0.3 | 72.2* | 83.8* | -0.23 | -1.49
CCn1c(-c2cccnc2Cl)nc2ccccc21 | 1.9 | 0.7 | 31.5 | -92.8 | 0.09 | x
CCOc1ccc(C(=O)NCc2cccs2)cc1 | 0.7 | 0.3 | 66.9* | 29.2 | 0.01 | 1.13
COc1ccc(CCNC(=O)C2CCCN(S(=O)(=O)c3cccc4nonc34)C2)cc1OC (centres undefined) | 1 | 0.7 | 26.6 | -1.6 | -0.6 | x
COCCNC(=O)CN(c1ccc(C)cc1)S(=O)(=O)c1ccccc1 | 1.1 | 0.9 | 11.7 | -11.4 | 0.84 | 0.561
COC(=O)c1ccccc1NC(=O)Oc1ccc(C(C)C)cc1 | 1.5 | 0.9 | 10.4 | -45.3 | -1.26 | -1.12
CCn1cc(CNC(=O)CCSc2nc(-c3ccco3)cc(C(F)(F)F)n2)cn1 | 0.8 | 0.8 | 24.3 | 19.1 | x | 0.395
